Pol iota inh: inhibitors of human DNA polymerase iota | Potency, µM (doses to about 115 µM), without a hit: at the highest dose activity, negative = inhibition, hits mostly inhibitors | actives 1% (n = 390,000) | AID 588590 | Q9UNA4 | Pol iota fluorescent replication assay, 10 min; further: potency means the concentration at half of the fitted maximal effect
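Pol iota at 10 nM preincubated 15 min with compounds at room temperature; reaction started with fluorescent substrate, 50 nM final. Fluorescence read kinetically at 0 and 10 min; buffer-only wells as negative control.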
PI5P4Ka inh: PI5P4K alpha (human) kinase inhibition. PI5P4Kalpha enzyme, ADP-Glo luminescence, 60 min; stronger effect = lower value. actives 1.2% (n = 330,000). max response, %. P48426; active means max response of -50% or lower; inconclusive means between -30% and -50%; inactive means -30% or higher; further: value at the top dose of about 77 µM; on the % scale 0 is the no-effect control and ±100 the full control effect
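Quantitative HTS of the MLSMR library against PI5P4Kalpha with substrate. ATP added last at 5 microM final; room temperature, 60 minutes. Remaining ATP depleted, ADP converted and read as luminescence.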
POLK inh: DNA polymerase kappa (human) inhibition | AID 588579 | Potency, µM (titrated, usually from 107 µM), inactives show at the top dose activity, negative = inhibition, actives largely listed as inhibitors | purified Pol kappa, fluorescent DNA synthesis assay, 10 min | actives 0.53% (n = 400,000) | Q9UBT6; further: potency means the concentration at half of the fitted maximal effect; on the % scale 0 is the no-effect control and ±100 the full control effect
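Kinetic fluorescence readout at 0 and 10 min followed reaction start with substrate at 50 nM final. Beforehand, enzyme (10 nM Pol kappa) stood 15 min with compound at room temperature; buffer-only wells were negative controls.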
Pol eta inh: DNA polymerase eta (human) inhibition. AID 588591. Q9Y253. recombinant Pol eta, fluorescent DNA replication assay. actives 1.2% (n = 390,000). Potency, µM (series often up to 114 µM), for inactives: at the top dose activity change, negative = inhibition, actives largely listed as inhibitors; further: potency means the concentration at half of the fitted maximal effect; on the % scale 0 is the no-effect control and ±100 the full control effect
Target sequence (Q9Y253 whole entry, looked up): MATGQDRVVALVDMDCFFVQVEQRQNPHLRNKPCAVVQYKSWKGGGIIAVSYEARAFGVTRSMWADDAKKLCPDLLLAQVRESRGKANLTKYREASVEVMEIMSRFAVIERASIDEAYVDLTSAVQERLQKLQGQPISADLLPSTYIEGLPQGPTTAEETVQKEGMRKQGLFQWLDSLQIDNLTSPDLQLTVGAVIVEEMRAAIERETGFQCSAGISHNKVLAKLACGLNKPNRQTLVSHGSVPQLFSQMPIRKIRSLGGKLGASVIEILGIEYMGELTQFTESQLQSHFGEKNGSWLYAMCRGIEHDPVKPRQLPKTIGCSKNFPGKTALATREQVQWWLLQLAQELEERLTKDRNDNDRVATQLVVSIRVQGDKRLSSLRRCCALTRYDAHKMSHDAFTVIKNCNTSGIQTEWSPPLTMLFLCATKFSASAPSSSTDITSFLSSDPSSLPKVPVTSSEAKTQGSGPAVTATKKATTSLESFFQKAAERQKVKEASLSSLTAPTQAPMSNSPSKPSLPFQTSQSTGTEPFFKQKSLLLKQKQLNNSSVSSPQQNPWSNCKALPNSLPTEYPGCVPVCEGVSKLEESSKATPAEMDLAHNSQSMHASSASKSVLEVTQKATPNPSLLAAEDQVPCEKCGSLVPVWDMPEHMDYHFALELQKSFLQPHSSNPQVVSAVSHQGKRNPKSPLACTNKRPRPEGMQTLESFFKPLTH
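Pol eta at 10 nM preincubated with compounds 15 min at room temperature; reaction started with fluorescent substrate (50 nM final) and read kinetically at 0 and 10 min.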
Pol beta inh: DNA polymerase beta (human) inhibition | Pol beta primer extension/strand displacement, fluorescence kinetic | AID 485314 | actives 1.3% (n = 340,000) | P06746 | Potency, µM (titrated, usually from 114 µM), for the others: at the highest dose activity change, negative = inhibition, actives largely listed as inhibitors; further: potency means the concentration at half of the fitted maximal effect; on the % scale 0 is the no-effect control and ±100 the full control effect
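10 nM enzyme + cpd, 15 min RT; start with substrate 50 nM final; read 0 min and after 10 min RT. Corrected, normalized data; 4-parameter Hill curve fit.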
WRN inhibitor: WRN helicase (human) inhibition | Q14191 | WRN helicase unwinding, fluorescent forked duplex, kinetic | Potency, µM (doses to about 114 µM), for the others: at the highest dose activity change, negative = inhibition, most hits filed as inhibitors | actives 0.46% (n = 360,000); further: potency means the concentration at half of the fitted maximal effect; on the % scale 0 is the no-effect control and ±100 the full control effect; nearly all actives have a fitted effect of over 55% in size
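Enzyme (20 nM final) and test compound sit together 15 min at room temperature before substrate addition. Substrate is a single-forked duplex oligonucleotide (100 nM) labelled with fluorophore and quencher, with 2 mM ATP; helicase unwinding raises red fluorescence, read kinetically.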
The depositor's hits bear a star; ? = inconclusive; . = no result shown; [ ] = another dose, or the depositor's remark. Compounds with a hit are over-represented: about 2.8% of the library has one in this group of screens. Unless noted, the call rests on the fitted dose curve; in most records, active means well fitted curve in the direction sought with a large enough effect; inconclusive means small, poorly fitted or top-dose-only effect, or another doubt; inactive means no such curve, though single readings can be large; an effect the other way counts as inactive or inconclusive.

SMILES	Pol iota inh	PI5P4Ka inh	POLK inh	Pol eta inh	Pol beta inh	WRN inhibitor
CCCN(CCC)c1ccc(/C=C/c2sc3ccccc3[n+]2CCCCI)cc1	79.4µM*	.	?	.	.	.
CC(C)(C)NC(=O)C(c1cccc2ccccc12)n1c(=O)c(-c2ccccc2)nc2ccccc21 (stereo unspecified)	.	3.0	.	.	.	-0.9%
CCOC(=O)[C@]12CCCC=C1N(CCc1ccc(OC)c(OC)c1)C(=O)[C@H](CC(=O)N1CCCCC1)C2	.	0.3	.	.	.	-5.8%
CCOC(=O)CNS(=O)(=O)c1cc(-c2nn(C)c(=O)c3ccccc23)ccc1C	25.1µM*	?	?	?	35.5µM*	-29.2%
Cc1cc(C)nc(N/N=C2/CCCC/C2=C\c2ccccc2)n1	67.0%	3.4	-4.7%	-24.6%	1.0%	0.6%
CCc1ccccc1NC(=O)CSc1nnc(-c2cc(OC)c(OC)c(OC)c2)o1	45.3%	.	-21.5%	-19.2%	?	.
COc1ccc(C)cc1NS(=O)(=O)c1ccc2oc(=O)c3ncn(C)c3c2c1	18.9%	.	0.7%	-9.3%	-11.9%	.
Cc1ccc(S(=O)(=O)N2CCOCC2)cc1NC(=O)CSc1nnc(NC2CC2)s1	-1.4%	-2.7	-10.7%	-0.9%	.	7.9%
C#CCOc1c(Cl)cc(/C=C2/C(=O)ON=C2C)cc1OC	103.6%	0.5	-7.4%	-15.7%	-15.7%	-15.9%
NC(=O)c1ccc([N+](=O)[O-])cc1SCc1ccccc1	?	?	?	?	39.8µM*	-30.3%
CC1CCCC(n2c(=S)[nH]c3ccccc3c2=O)C1C (stereo unspecified)	-6.1%	.	-18.3%	?	-22.3%	-14.4%
COC(=O)[C@]12CCCCC=C1N(CCc1ccc(OC)c(OC)c1)C(=O)[C@H](CC(=O)N1CCCCC1)C2	.	5.4	.	.	.	-9.9%
CC(C)(C)NC(=O)C(c1cccc2ccccc12)n1c(=O)c(-c2ccco2)nc2ccccc21 (stereo unspecified)	.	-60.6*	.	.	.	-4.8%
Cc1ccc(C2=NN3C(C2)c2ccccc2OC32C(=O)Nc3ccccc32)cc1 (stereo unspecified)	22.9%	-53.0*	-26.1%	-14.9%	40.4%	-30.3%
N#CC1=C(N)Oc2n[nH]c(-c3cccs3)c2C1c1cccnc1 (stereo unspecified)	?	-50.1*	1.0%	-9.6%	17.2%	-7.4%
Cc1ccc(C(=O)O/N=C(\N)c2ccc(Br)cc2)cc1	89.1µM*	9.7	-22.8%	-21.9%	?	-2.0%[57.1 µM]
COc1cc(OC)cc(C(=O)OCC(=O)NCc2ccco2)c1	44.7µM*	-6.1	-38.2%	?	.	7.2%[11.6 µM]
COc1ccc(-n2ncc3c(N4CCC(C(N)=O)CC4)ncnc32)cc1	0.9%	.	-11.2%	-23.1%	?	8.8%
COc1cc(OC)cc(C(=O)NCC(=O)OCC(=O)NCc2ccco2)c1	79.4µM*	-14.5	?	?	.	?
Cc1ccc(NC(=O)c2cc(N3C(=O)CCC3=O)ccc2N2CCOCC2)cc1	116.7%	4.5	6.6%	-17.5%	-28.5%	12.8%
Nc1nc2c(s1)COc1ccccc1-2	48.4%	-15.5	14.6%	-6.7%	-1.6%	5.6%
O=C(/C=C/c1ccccc1Cl)c1ccccc(=O)c1O	28.2µM*	-28.9	-21.8%	?	44.7µM*	-5.0%[11.6 µM]
CC(C)CS(=O)(=O)C1=NSC2=NC(=O)/C(=C\c3ccc(OC(=O)c4ccco4)cc3)C(=N)N21	-5.6%	-85.9*	-7.0%	56.2µM*	-3.4%	-16.2%[11.6 µM]
COc1cccc(Nc2n[nH]c(=S)s2)c1	-2.3%	-81.7*	-7.7%	-16.7%	17.0%	-32.2%[57.1 µM]
C/C(=N\NC(=O)Cc1cc(=O)[nH][nH]1)c1cccc([N+](=O)[O-])c1	7.08µM*	0.5	6.8%[60.1 µM]	-16.2%	-12.7%	5.7%
SMILES	Pol iota inh	PI5P4Ka inh	POLK inh	Pol eta inh	Pol beta inh	WRN inhibitor
CCC(C)(C(=O)NC1CCCCC1)N(Cc1ccco1)C(=O)c1ccccn1 (stereo unspecified)	-5.6%	5.3	10.2%	-16.8%	1.1%	6.5%
O=C(COC(=O)/C=C/c1ccc(F)cc1)Nc1ccc(Cl)cn1	89.3%	-1.8	-3.6%	2.3%	2.9%	5.3%
Cc1oc(-c2ccccc2F)nc1CS(=O)(=O)CC(=O)N1CCN(c2ccc(Cl)cc2)CC1	4.3%	.	-18.9%	-15.8%	0.6%	.
COc1ccc(S(=O)(=O)N2CCCCC2)cc1C(=O)Nc1cc(C)on1	20.8%	-4.9	12.0%	-8.8%	98.3%	8.9%
O=C(NC1CCCC1)c1ccc2nc(-c3ccco3)c(-c3ccco3)nc2c1	?	-62.9*	22.4µM*	3.55µM*	50.1µM*	39.8µM*
CCOC(=O)COc1c(OC)cc(Cl)cc1C1NC(=O)NC(C)=C1C(C)=O (stereo unspecified)	18.9%	.	-11.0%	-15.3%	-4.3%	-1.3%
COc1cc(/C=C2\SC(=O)N(c3ccc(O)cc3)C2=O)cc(OC)c1OC	4.3%	-0.6	3.2%	-3.4%	-20.3%	-3.8%
Cc1ccc(S(=O)(=O)NCC(=O)N(CC(=O)NCc2ccco2)Cc2ccco2)cc1	?	0.7	?	56.2µM*	1.3%	-7.5%[11.6 µM]
CCc1cc(-c2n[nH]c(C)c2-c2ccccc2Cl)c(O)cc1OC	89.1µM*	16.4	0.0%	-15.6%	5.4%	-17.6%
O=Nc1[nH]c(=O)c(/C=C(\O)c2ccccc2)nc1NO	3.98µM*	?	-16.7%	?	?	-15.1%

Screens from PubChem.
